Assay outcomes deposited in PubChem by National Center for Advancing Translational Sciences (NCATS).
PLK1 PBD inh – qHTS for Inhibitors of PLK1-PDB (polo-like kinase 1 - polo-box domain): Primary Screen; Serine/threonine-protein kinase PLK1 (Homo sapiens), P53350; Plk1 PBD binding of FITC phosphopeptide, fluorescence polarization; Potency, µM, for inactives: max response, negative = inhibition, usual class: inhibitors; 360,000 tested, 2.8% active; AID 720504, 2013; note: series mostly up to about 57 µM; % is set by controls: 0 for no effect and ±100 for the full control effect; nearly all actives have a fitted effect of over 65% in size
VDR inhibitor – Inhibitors of the vitamin D receptor (VDR): qHTS. Vitamin D3 receptor (Homo sapiens), P11473. VDR-SRC2-3 peptide fluorescence polarization, 2 h. Potency, µM, for inactives: max response, negative = inhibition, actives largely listed as inhibitors. 400,000 tested, 0.93% active. AID 504847, 2011; note: % is set by controls: 0 for no effect and ±100 for the full control effect
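Compounds are added to VDR with labelled SRC2-3 coactivator peptide and held 2 h at room temperature. Inhibition of the VDR–peptide interaction is then read as a change in fluorescence polarization.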
PKM2 act – qHTS Assay for Activators of Human Muscle isoform 2 Pyruvate Kinase. AID 1631, 2009. 260,000 tested, 0.34% active. Potency, µM (series often up to 57.5 µM), inactives show at the highest dose activation, actives largely listed as activators. purified PKM2, Kinase-Glo ATP luminescence, activation; response scale: 0% is enzyme alone, no compound. Pyruvate kinase PKM (Homo sapiens), P14618; note: % is set by controls: 0 for no effect and ±100 for the full control effect; nearly all actives have a fitted effect of over 55% in size
Target sequence (P14618 whole entry, looked up, canonical isoform): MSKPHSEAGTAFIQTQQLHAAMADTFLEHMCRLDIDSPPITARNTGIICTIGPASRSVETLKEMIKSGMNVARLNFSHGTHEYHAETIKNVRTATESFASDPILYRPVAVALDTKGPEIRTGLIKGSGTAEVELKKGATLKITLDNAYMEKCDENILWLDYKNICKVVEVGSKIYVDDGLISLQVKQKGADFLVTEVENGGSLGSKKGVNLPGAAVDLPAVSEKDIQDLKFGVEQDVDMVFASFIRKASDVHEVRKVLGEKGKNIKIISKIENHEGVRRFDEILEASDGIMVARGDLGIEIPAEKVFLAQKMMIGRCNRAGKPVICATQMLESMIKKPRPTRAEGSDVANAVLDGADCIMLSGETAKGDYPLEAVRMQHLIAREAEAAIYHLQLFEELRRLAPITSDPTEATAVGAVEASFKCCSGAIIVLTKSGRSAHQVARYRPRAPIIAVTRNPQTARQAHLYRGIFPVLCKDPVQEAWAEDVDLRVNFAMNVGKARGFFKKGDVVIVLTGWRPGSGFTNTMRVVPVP
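hPK-M2, >95% pure; 0.1 mM ADP / 0.5 mM PEP final; imidazole pH7.2 buffer w/ 7 mM MgCl2, 50 mM KCl; 1 h RT; Kinase-Glo lum. Intermediate enzyme activity for dual inhibitor/activator qHTS.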
GLS inh – qHTS for Inhibitors of Glutaminase (GLS); Glutaminase kidney isoform, mitochondrial (Homo sapiens), O94925; GLS enzymatic activity, qHTS titration; Potency, µM (titrated, usually from 45.5 µM), without a hit: at the highest dose activity change, negative = inhibition, actives largely listed as inhibitors; 410,000 tested, 0.21% active; AID 624170, 2012; note: % is set by controls: 0 for no effect and ±100 for the full control effect
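Read-out is an Amplex red fluorescence increase coupled through glutamate oxidase and HRP, measured before and after 30 min room-temperature incubation. hKGA is in 45 mM KH2PO4 (pH 8.2) with 0.02% Tween-20; glutamine added as 1mM solution.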
Mito fusion act – qHTS Assay for Small Molecule Inhibitors of Mitochondrial Division or Activators of Mitochondrial Fusion; S. cerevisiae fusion-defective mutant growth rescue, CellTiterGlo 48 h; Potency, µM (titrated, usually from 46.1 µM), for inactives: top-dose growth rescue (activation), most hits filed as activators; 320,000 tested, 0.23% active; note: % of control where 0% means no effect; nearly all actives have a fitted effect of over 45% in size
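Compounds are tested for their ability to restore growth of mitochondrial fusion-defective yeast strains at non-permissive 37C in YPEG medium over 48 hours. Viability is quantified by luciferase luminescence.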
GCN5L2 inh – qHTS Assay for Inhibitors of GCN5L2. 390,000 tested, 0.21% active. GCN5L2 HAT assay, ThioGlo1 CoA-SH fluorescence. AID 504327, 2011. Potency, µM (series often up to 58.9 µM), inactives show at the top dose activity change, negative = inhibition, actives largely listed as inhibitors; note: % is set by controls: 0 for no effect and ±100 for the full control effect
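Free CoA generated was detected with ThioGlo1 (50uM) fluorescence at Ex340nm/Em540nm, read immediately and after 20 min at room temperature. Enzyme, 20 nM in HEPES pH 7.5 buffer, saw compounds 15 min before adding 75uM H3(1-25) peptide and 70uM acetyl-CoA.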
Active calls of the source: *; u = inconclusive; x = no result given; [ ] = another dose, or the depositor's remark. Only some compounds are listed: those with a hit (about 3.4% of all), similar ones and a draw of the others. Calls come from the whole dose curve; as a rule, active = well fitted curve in the direction sought with a large enough effect; inconclusive = small, poorly fitted or top-dose-only effect, or another doubt; inactive = no such curve, though single readings can be large; an effect the other way counts as inactive or inconclusive. Potency is the fitted concentration of half-maximal effect.

SMILES | PLK1 PBD inh | VDR inhibitor | PKM2 act | GLS inh | Mito fusion act | GCN5L2 inh
Cn1c(=O)n(Cc2ccccc2Cl)c2ccccc21 | 17µM* | u | 2% | -10% | 10% | 24%
CC(/C=C1\SC(=S)N(c2ccc(C(=O)O)cc2)C1=O)=C\c1ccccc1 | 24µM* | 89µM* | 2% | u | 22% | -28%
CCN(CC)S(=O)(=O)c1ccc(O)c(NC(=O)c2cc(-c3cc(OC)c(OC)c(OC)c3)nc3ccccc23)c1 | 19µM* | -23% | -5% | -8% | 7% | -9%
CC(C)N(C(=S)NCc1ccccc1)c1ccccc1 | -12% | -4% | -10% | 0% | -13% | -6%
COc1ccc2c(c1)OC(C)(C)C(c1ccccc1)C2c1ccc(OCCN2CCCC2)cc1 (stereo unspecified) | x | -7% | x | 15% | x | -12%
CCCCC(=O)NC(=S)Nc1c(C)cc(Br)cc1C | 15µM* | -24% | -3% | -4% | -22% | -12%
Cc1ccc(OCC(=O)NCCNC(=O)COc2ccc(C)cc2)cc1 | -2% | -5% | -7% | 0% | -4% | -2%
CCc1nnc(NC(=O)CSc2sc3c(O)cc(=O)[nH]c3c2C#N)s1 | 30µM* | -2% | -12% | u | 0% | u
CNC(=O)c1sc2ncccc2c1-n1cccc1 | x | 6% | x | -3% | x | -8%
O=C(O)C1C2C=CC(O2)C1C(=O)Nc1ccc(S(=O)(=O)Nc2ccccc2)cc1 (stereo unspecified) | -23% | -19% | 28µM* | 2% | -1% | -9%
Nc1cc(N)nc(SCC(=O)Nc2ccc(Br)cc2Cl)n1 | 11µM* | -21% | 26% | 14% | 3% | 0%
COC(=O)N1CCC2(CCN(C(=O)Nc3ccc(OC)cc3)CC2)CC1 | x | 3% | x | x | x | -2%
COc1ccc2c(c1)O[C@@H](c1ccc3c(c1)OCO3)[C@H](OC(=O)Nc1ccc(OC(F)F)cc1)C2=O | x | -4% | x | x | x | x
Cn1cnc(C(=O)NCc2ccc(CNC(=O)OC(C)(C)C)cc2)c1C(=O)NCc1ccc(CNC(=O)OC(C)(C)C)cc1 | -7% | 17% | x | -9% | x | -13%
CC(=O)Nc1ccc(Nc2cc(C)nc3c(-c4ccccc4)cnn23)cc1 | -7% | -11% | 2% | 21% | 14µM* | -15%
CC[C@]1(c2ccccc2)C(=O)N(C(=O)OC)N1C(=O)OC | 11µM* | u | 0% | 33% | -3% | -2%
O=C1NCC(COCc2ccccc2)O1 (stereo unspecified) | -4% | 1% | 5% | 4% | 1% | 0%
COc1ccc(C2CC(c3ccc(Br)cc3)=NN2C(=O)c2cccnc2)cc1 (stereo unspecified) | -4% | -11% | 21% | 0% | 18µM* | 1%
CSCCOC(=O)C1=C(C)Nc2ccc(C)cc2S1 | 19µM* | u | 15% | 8% | 4% | -7%
CCc1ccc(Oc2nnnn2-c2ccc(C(N)=O)cc2)cc1 | 0% | 5% | 0% | -2% | 2% | 3%
CCCCN(CC)C(=O)CSc1nc2ccccc2c(=O)n1Cc1ccco1 | x | 17% | x | 3% | x | 1%
Cc1cc(OC(=O)c2c(F)cc(F)cc2F)nc(C)n1 | 21µM* | 10% | 1% | 11% | 9% | 0%
CCCCNC(=O)c1ccccc1C(=O)NCCCC | 5.3µM* | u | 0% | u | -1% | 2%
C=C1C[C@@H]2[C@H]3CCC4=CC(=O)C=C[C@]4(C)[C@@]3(F)[C@@H](O)C[C@]2(C)[C@]1(O)C(=O)COC(C)=O | x | x | x | -5% | x | x
COc1ccc(S(=O)(=O)CCC(=O)NC2CCCCC2)cc1 | 30µM* | -9% | 2% | -5% | 0% | 1%
CCCCC/C=C\C/C=C\C/C=C\C/C=C\CCCCCC(=O)NCCc1ccc(O)c(O)c1 | x | 3% | x | x | x | x
N#Cc1ccccc1S(=O)(=O)N1CCN(CC(O)COc2ccccc2F)CC1 (stereo unspecified) | 7% | -4% | x | -9% | 0% | 2%
CCN(c1ccccc1)c1cc(NC)[n+](C)c(C)n1 | x | 1% | x | x | x | -7%
